Assay results taken from PubChem BioAssay (Tox21).
Results filed as inconclusive are left out. Active and inactive are the calls of the source. Unless noted, calls follow the shape of the full dose curve.

Experiments:
[1] = qHTS assay to identify small molecule agonists of the vitamin D receptor (VDR) signaling pathway - cell viability counter screen (AID 743224; active = well fitted curve in the direction sought with a large enough effect in the repeat runs; an effect the other way counts as inactive or inconclusive; also: series mostly up to about 63 µM; % is scaled to controls: 0 for no effect and ±100 for the full control effect; nearly all actives have a fitted effect of over 50% in size)
Method in brief: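 VDR-bla cells were preincubated 4 h at 37C/5% CO2, then exposed to compounds for 16 h. After the 2 h room-temperature bla FRET read, CellTiter-Glo was added to the same wells and luminescence read after 30 min.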

[2] = qHTS assay to identify small molecule antagonists of the vitamin D receptor (VDR) signaling pathway - cell viability counter screen (AID 743225; active = well fitted curve in the direction sought with a large enough effect in the repeat runs; an effect the other way counts as inactive or inconclusive; also: % is scaled to controls: 0 for no effect and ±100 for the full control effect; nearly all actives have a fitted effect of over 50% in size)
Method in brief: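 Viability counter screen run in the same wells as the beta-lactamase reporter assay: HEK 293T VDR-UAS-bla cells, 16 h compound exposure at 37C with 3 nM (final) 1-alpha,25-dihydroxyvitamin D3. CellTiter-Glo luminescence, 30 min, room temperature.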

[3] = qHTS assay to identify small molecule agonists of the NFkB signaling pathway (AID 1159509; active = well fitted curve in the direction sought with a large enough effect in the signal ratio in the repeat runs, not every such curve was filed as active; the % refers to the signal ratio; also: series mostly up to about 61 µM; % is scaled to controls: 0 for no effect and ±100 for the full control effect)
Method in brief: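 ME-180 NFkB-bla, 2,000 cells/well, overnight plating; cpd pinned in DMSO, 5 h 37 C; B/G FRET substrate 1.5 h RT; ex 405, em 460/530 nm.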

[4] = qHTS assay to identify small molecule agonists of the NFkB signaling pathway - cell viability counter screen (AID 1159515); also: series mostly up to about 61 µM; % is scaled to controls: 0 for no effect and ±100 for the full control effect; nearly all actives have a fitted effect of over 55% in size
Method in brief: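 NFkB-bla ME-180 cells, 2,000/well, were plated overnight at 37 C, 5% CO2, then exposed to compounds in DMSO for 5 hr. After the bla FRET read, CellTiter-Glo was added to the same wells; luminescence was read after 30 min at room temperature.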

[5] = qHTS assay to identify small molecule agonists of the endoplasmic reticulum stress response signaling pathway (AID 1159516; active = well fitted activation curve with a large enough effect in the signal ratio in the repeat runs, not every such curve was filed as active; the % refers to the signal ratio; also: % is scaled to controls: 0 for no effect and ±100 for the full control effect)
Method in brief: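 CellSensor ESRE-bla HeLa cells, carrying a beta-lactamase reporter driven by the ER stress response element, were plated overnight and exposed to compounds for 5 hr at 37 C. Reporter activity was read as FRET substrate fluorescence after 2 hr at room temperature.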

[6] = qHTS assay to identify small molecule agonists of the endoplasmic reticulum stress response signaling pathway - cell viability counter screen (AID 1159517); also: series mostly up to about 61 µM; % is scaled to controls: 0 for no effect and ±100 for the full control effect; nearly all actives have a fitted effect of over 50% in size
Method in brief: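 CellTiter-Glo was added to wells already read for beta-lactamase FRET, and luminescence was recorded 30 min later. Cells: ESRE-bla HeLa, 1,500 per well, compound exposure 5 hr at 37 C.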

[7] = qHTS assay to identify small molecule antagonists of the retinoid-related orphan receptor gamma (ROR-gamma) signaling pathway - cell viability counter screen (AID 1159520; active = well fitted curve in the direction sought with a large enough effect in the repeat runs; an effect the other way counts as inactive or inconclusive; also: % is scaled to controls: 0 for no effect and ±100 for the full control effect; nearly all actives have a fitted effect of over 50% in size)
Method in brief: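 Tet-on ROR gamma CHO cells (1,000/well) were plated 4 hr, given compounds in DMSO for 2 hr at 37 C, then induced with 1 uM final doxycycline for 16 hr. Viability was read as ATP by CellTiter-Glo luminescence after 30 min.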

[8] = molecular target: Nuclear receptor ROR-gamma (Homo sapiens) (UniProt P51449); assay: qHTS assay to identify small molecule antagonists of the retinoid-related orphan receptor gamma (ROR-gamma) signaling pathway (AID 1159521; active = well fitted curve in the direction sought with a large enough effect in the repeat runs; an effect the other way counts as inactive or inconclusive)
Method in brief: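 Luminescence readout (ONE-Glo, 30 min RT) after 16 h doxycycline induction; loss of signal scored as antagonism. CHO cells with TET-inducible RORγ and RORE-LUC reporter; compounds added 2 h before 1 uM final doxycycline.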

[9] = qHTS assay to identify small molecule agonists of the AP-1 signaling pathway - cell viability counter screen (AID 1159525); also: nearly all actives have a fitted effect of over 55% in size
Method in brief: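 ME-180 AP-1-bla, 2500 cells/well, Opti-MEM + 0.5% dialyzed FBS; overnight 37 °C; cpd 15-pt titration, 5 h 37 °C; CellTiter-Glo 30 min RT; luminescence read; normalised to TOAB and DMSO controls.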

[10] = qHTS assay to identify small molecule agonists of the AP-1 signaling pathway (AID 1159526); also: % is scaled to controls: 0 for no effect and ±100 for the full control effect

Nc1nc(-c2ccccc2)c(Br)c(=O)[nH]1
inactive: outcome [1] | outcome [2] | outcome [3] | outcome [4] | outcome [5] | outcome [6] | outcome [7] | outcome [8] | outcome [9] | outcome [10]

CCCCOCC(C)O (centres undefined)
inactive: outcome [1] | outcome [2] | outcome [3] | outcome [4] | outcome [5] | outcome [6] | outcome [7] | outcome [8] | outcome [9] | outcome [10]

C=CCOC(=O)CCCCCC
inactive: outcome [1] | outcome [2] | outcome [3] | outcome [4] | outcome [5] | outcome [6] | outcome [7] | outcome [8] | outcome [9] | outcome [10]

OC[C@@H](O)C(O)[C@@H](O)CO (some centres undefined)
inactive: outcome [1] | outcome [3] | outcome [4] | outcome [5] | outcome [6] | outcome [7] | outcome [8] | outcome [9] | outcome [10]

CO/N=C(/C(=O)N[C@@H]1C(=O)N2C(C(=O)[O-])=C(C[n+]3ccn4ncccc43)CS[C@H]12)c1nsc(N)n1
inactive: outcome [1] | outcome [2] | outcome [3] | outcome [4] | outcome [5] | outcome [6] | outcome [7] | outcome [8] | outcome [9] | outcome [10]

C=CCCCCCCCCC(=O)OCCCC
inactive: outcome [1] | outcome [2] | outcome [3] | outcome [4] | outcome [5] | outcome [6] | outcome [7] | outcome [8] | outcome [9] | outcome [10]

CCCCCCC1(C)CCC(=O)O1 (centres undefined)
inactive: outcome [1] | outcome [2] | outcome [3] | outcome [4] | outcome [5] | outcome [6] | outcome [7] | outcome [8] | outcome [9] | outcome [10]

NCCOCCN
inactive: outcome [1] | outcome [3] | outcome [4] | outcome [5] | outcome [6] | outcome [7] | outcome [8] | outcome [9] | outcome [10]

O=C(Cn1ccnc1[N+](=O)[O-])NCc1ccccc1
inactive: outcome [1] | outcome [3] | outcome [4] | outcome [5] | outcome [6] | outcome [7] | outcome [8] | outcome [9] | outcome [10]

O=C(CCCl)NCCc1ccccc1
inactive: outcome [1] | outcome [2] | outcome [3] | outcome [4] | outcome [5] | outcome [6] | outcome [7] | outcome [8] | outcome [9] | outcome [10]

CCCCCCCCCCCCCCCCCCOCCO
inactive: outcome [1] | outcome [2] | outcome [3] | outcome [4] | outcome [5] | outcome [6] | activity, negative = cytotoxicity [7] -10.1% [at 19 µM] | activity change, negative = inhibition [8] -12.9% [at 19 µM] | viability change, negative = cytotoxic [9] -27.1% [at 15.8 µM] | activation [10] 0.248% [at 15.8 µM]

CCC(=O)CC
inactive: outcome [1] | outcome [3] | outcome [4] | outcome [5] | outcome [6] | outcome [7] | outcome [8] | outcome [9] | outcome [10]

COc1ccc2c(c1)c1c3n2CCN(C)C3=NCC1
inactive: outcome [1] | outcome [2] | outcome [3] | outcome [4] | outcome [5] | outcome [6] | outcome [7] | outcome [8] | outcome [9] | outcome [10]

COC(=O)c1cccc(Cl)c1
inactive: outcome [1] | outcome [3] | outcome [4] | outcome [5] | outcome [6] | outcome [7] | outcome [8] | outcome [9] | outcome [10]

C[C@@H](O)C(=O)O
inactive: outcome [1] | outcome [2] | outcome [3] | outcome [4] | outcome [5] | outcome [6] | outcome [7] | outcome [8] | outcome [9] | outcome [10]

COC(=O)CCCCC(=O)O
inactive: outcome [1] | outcome [2] | outcome [3] | outcome [4] | outcome [5] | outcome [6] | outcome [7] | outcome [8] | outcome [9] | outcome [10]

COP(=O)(O)OP(=O)(O)OC
inactive: outcome [1] | outcome [3] | outcome [4] | outcome [5] | outcome [6] | outcome [7] | outcome [8] | outcome [9] | outcome [10]

Cc1cc(C)c(C(=O)O)c(C)c1
inactive: outcome [3] | outcome [4] | outcome [5] | outcome [6] | outcome [7] | outcome [8] | outcome [9] | outcome [10]

COc1cc(OC)nc(O[C@H](C(=O)O)C(OC)(c2ccccc2)c2ccccc2)n1
inactive: outcome [1] | outcome [2] | outcome [3] | outcome [4] | outcome [5] | outcome [6] | outcome [7] | outcome [8] | outcome [9] | outcome [10]

Cc1ccc(C(C)NC(=O)[C@@H](NC(=O)OC(C)C)C(C)C)cc1 (some centres undefined)
inactive: outcome [1] | outcome [2] | outcome [3] | outcome [4] | outcome [5] | outcome [6] | outcome [7] | outcome [8] | outcome [9] | outcome [10]

CN(C)CCCCl
inactive: outcome [1] | outcome [2] | outcome [3] | outcome [4] | outcome [5] | outcome [6] | outcome [7] | outcome [8] | outcome [9] | outcome [10]

COC(=O)c1ccccc1C(=O)O
inactive: outcome [3] | outcome [4] | outcome [5] | outcome [6] | outcome [7] | outcome [8] | outcome [9] | outcome [10]

CC(=O)CCc1ccc(OC(C)=O)cc1
inactive: outcome [1] | outcome [2] | outcome [3] | outcome [4] | outcome [5] | outcome [6] | outcome [7] | outcome [8] | outcome [9] | outcome [10]

C/C(=C1\CCOC(=O)S1)N(C=O)Cc1cnc(C)nc1N
inactive: outcome [1] | outcome [3] | outcome [4] | outcome [5] | outcome [6] | outcome [7] | outcome [8] | outcome [9] | outcome [10]

O=C(O)CCCCCC(=O)O
inactive: outcome [1] | outcome [2] | outcome [3] | outcome [4] | outcome [5] | outcome [6] | outcome [7] | outcome [8] | outcome [9] | outcome [10]
